# TR SRC2 fluor cs – Texas Red fluorescence interference in TRb-SRC2 counter-screen | 280,000 tested, 0.29% active | TRb/SRC2 Texas Red total fluorescence interference | Potency, µM (doses to about 106 µM), for inactives: at the highest dose fluorescence change, negative = quenching | AID 1479; active means well fitted curve in either direction with a large enough effect; inconclusive means small, poorly fitted or top-dose-only effect
#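 Flags fluorescent or light-absorbing compounds by total fluorescence, S + 2P, at 555 nm excitation and 632 nm emission. Mixture: 20 nM Texas Red SRC2 peptide, 0.6 uM human TRb LBD, 1 uM T3, 5% DMSO; compound exposure 5 h at ambient temperature.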
# Tau fibril ThT – tau fibrillization inhibition (ThT binding); P10636; recombinant tau K18 P301L, heparin-induced fibrillization, ThT fluorescence; Potency, µM (highest dose often 57.4 µM), inactives show top-dose activity, negative = inhibition, most hits filed as inhibitors; 270,000 tested, 2.1% active; AID 1460; further: nearly all actives have a fitted effect of over 55% in size
# Target sequence (P10636 561-689 P618L limits assumed): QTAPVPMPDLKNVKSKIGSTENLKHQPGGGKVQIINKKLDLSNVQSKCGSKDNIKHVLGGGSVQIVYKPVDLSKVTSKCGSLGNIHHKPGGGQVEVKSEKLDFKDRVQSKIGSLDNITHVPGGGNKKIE
#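 Using a mix of unlabeled (15 uM) and Alexa 594-labeled (0.24 uM) tau K18 P301L, heparin-triggered fibrillization over 6 hr at 37 C was scored by ThT fluorescence.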
# Tau fluor cs – counter-screen for tau fibril formation inhibitors | Potency, µM (doses to about 57.7 µM), for inactives: at the top dose activity change, negative = decrease | 280,000 tested, 0.93% active | AID 1463 | tau K18 P301L (four-repeat tau fragment) Alexa594 fluorescence, heparin fibrillization; further: nearly all actives have a fitted effect of over 55% in size
#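 Human K18 P301L tau (15 uM unlabeled plus 0.24 uM Alexa 594-labeled, final) in 100 mM sodium acetate pH 7 was mixed with compound and 20 uM heparin and incubated 6 hr at 37 C.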
# TRb-SRC2 inh – disrupts binding of human TR beta to SRC2; AID 1469; 280,000 tested, 0.065% active; TRbeta-SRC2 peptide binding, fluorescence polarization; receptor liganded with 1 µM T3; Potency, µM (titrated, usually from 106 µM), for inactives: at the top dose activity change, negative = inhibition, actives largely listed as inhibitors; P10828;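 further: plate controls were bound peptide for no effect and peptide without receptor for full effect; nearly all actives have a fitted effect of over 50% in size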
#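 Human TRb LBD (0.6 uM) plus Texas Red-labeled SRC2 peptide (20 nM), 1uM T3, 5% DMSO, 5 hr at ambient temperature. Decreased polarization (555/632 nm) flags inhibition; data normalized to free and bound peptide controls.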
# Tau fibril FP – inhibitors of human tau fibril formation; P10636; K18 P301L tau heparin fibrillization, Alexa594 FP, 6 h; Potency, µM (titrated, usually from 57.7 µM), for inactives: at the top dose activity, negative = inhibition, most hits filed as inhibitors; 280,000 tested, 0.39% active; further: nearly all actives have a fitted effect of over 55% in size
#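 Steps: dispense K18 P301L tau (15 uM plus 0.24 uM Alexa 594 tracer, final) in pH 7 sodium acetate; add compound; add heparin (20 uM final); incubate 6 hr, 37 C; add ThT (30 uM final); after 1 hr ambient, read FP.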
# The depositor's hits bear a star; ? = inconclusive; . = not tested or not shown; ! = not confirmed by another sample; [ ] = another dose, or the depositor's remark. Hits are enriched below; roughly 3.1% of the tested compounds scored in any of these assays. Unless noted, the call rests on the fitted dose curve; in most records, active means well fitted curve in the direction sought with a large enough effect; inconclusive means small, poorly fitted or top-dose-only effect, or another doubt; inactive means no such curve, though single readings can be large; an effect the other way counts as inactive or inconclusive. Unless noted, on the % scale 0 is the no-effect control and ±100 the full control effect; potency means the concentration at half of the fitted maximal effect.
SMILES,TR SRC2 fluor cs,Tau fibril ThT,Tau fluor cs,TRb-SRC2 inh,Tau fibril FP
Cc1cn2c(=O)cc(COc3cccc(NC(=O)c4ccc(C(C)(C)C)cc4)c3)nc2s1,-1.6%,2.2%,-24.6%,2.7%,-4.5%
O=C(COC(=O)c1cc(-c2ccccc2)nc2ccccc12)c1ccc(Br)cc1,3.7%,-5.8%,-19.3%,-2.0%,?
O=C(Nn1c(O)c(C=C2N=c3ccccc3=N2)sc1=S)c1ccccc1Cl,-5.7%,11.2µM*,17.8µM*[quencher],-7.2%,?
Cc1cccc(N=C2NC(=O)/C(=C/c3cccn3C)S2)c1,-2.1%,7.94µM*,-29.2%,-0.1%,4.5%
CCOC(=O)C1=C(C)N(c2ccc(C)cc2)C(=O)/C1=C\c1ccc(O)c(OC)c1,-9.3%,25.1µM*,?,2.7%,?
CC(CNc1ccccc1O)C(=O)O (stereo unspecified),-9.0%,28.2µM*,?,-5.6%,?
CC(=O)Nc1ccc(S(=O)(=O)NCc2ccc3c(c2)cc(C)n3C)cc1,?,?,?,-26.6%,12.1%
O=[N+]([O-])/C=C\c1ccc(N2CCCC2)c(F)c1,-1.5%,15.8µM*,?,-1.2%,-7.8%
CCOc1ccc(NC(=O)c2c(C)nn(-c3ccc(F)cc3)c2-n2cccc2)cc1,-1.2%,4.7%,0.4%,2.1%,0.6%
CCSc1ncc(Cl)c(C(=O)Nc2sc3c(c2C(=O)NCCCOC)CCCC3)n1,9.0%,-17.1%,-15.9%,-14.6%,-9.4%
COc1ccc(CCNC(=O)c2ccc3c(c2)CCN3S(=O)(=O)c2ccccc2)cc1OC,-2.7%,?,?,0.4%,-7.3%
Cc1cccc(NS(=O)(=O)c2cc(NC(=O)CC(=O)c3ccc([N+](=O)[O-])cc3)ccc2C)c1,-4.4%,?,7.94µM*[quencher],-8.0%,-6.1%
Cc1ccc(/C=N/Nc2nc3ccccc3s2)o1,-9.3%,?,14.1µM*[quencher],3.2%,?
COc1ccc2c(c1)-c1nc(NC(=O)c3cccc(Br)c3)sc1CC2,3.5%,?,?,0.2%,?
CCOC(=O)/C(C#N)=N/Nc1ccc(S(=O)(=O)N2CCc3ccccc32)cc1,-1.0%,?,?,5.1%,2.1%
CN(C)c1ccc(CNc2nc(-c3ccco3)nn2S(=O)(=O)c2ccc3ccccc3c2)cc1,-15.8%,-10.1%,?,-3.6%,6.4%
Cc1cc(N2CCCCC2)nc2ccc(NC(=O)c3cccc(F)c3)cc12,-0.1%,?,12.6µM*[quencher],4.7%,9.6%
O=C(Nc1ccccc1F)Nc1cccc2ccc(O)cc12,-10.9%,15.8µM*,14.1µM*[quencher],-5.2%,?
Cc1ccc(NC(=O)CN2CCN(C3CCCCC3)C(=O)C2=O)cc1C,-1.5%,3.5%,1.3%,-0.1%,-6.0%
CCOc1ccc(CN2C(=O)c3ccccc3Sc3ccc(C(=O)NCc4ccco4)cc32)cc1,-0.5%,-7.9%,-21.9%,6.6%,-3.1%
CCOc1ccc(NC(=O)CCc2nnc3n(C)c(=O)c4sccc4n23)cc1,0.0355µM*[quencher],?,-16.3%,29.9%[53 µM],3.6%
Cc1[nH]n(-c2ccccc2)c(=O)c1/C=C1/C=c2ccccc2=N1,0.2%,2.24µM*,-21.2%,-1.6%,13.6%
O=C1OC(/C=C/c2ccccc2)=NC/1=C/C=C/c1ccccc1,-3.9%,15.8µM*,-3.5%,5.0%,-13.2%
COc1ccc(NC(=O)CN2C(=O)CC(c3ccco3)Sc3ccccc32)cc1OC (stereo unspecified),2.0%,-7.1%,-25.4%,-4.7%,1.8%

# Compound activity: PubChem BioAssay, National Center for Advancing Translational Sciences (NCATS)
